# Screening results (PubChem)
# A selection: hits, their analogues and other compounds. The true share with any hit is near 7.4%.
# Rab9 prom act – activators of Rab9 promoter; Potency, µM (highest dose often 9.22 µM), without a hit: at the highest dose activation, negative = inhibition, most hits filed as activators; Huh7 Rab9 promoter-luciferase reporter, luminescence, 24 h; 2.8% of 320,000 active; AID 485297; also: % of control where 0% means no effect; nearly all actives have a fitted effect of over 60% in size
#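 Huh7 cells stably carrying a Rab9 promoter-luciferase reporter, 1500 cells per well in OP-MEM I with 10% FBS, treated with compound 24 hours at 37C. Luciferase activity read by luminescence after 10 minutes with Amplite reagent.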
# NPC1 promoter act – NPC1 promoter activation. AID 485313. Potency, µM (top dose mostly 9.22 µM), for the others: at the highest dose activation, actives largely listed as activators. Huh7 NPC1 promoter luciferase reporter, 24 h. 2.4% of 320,000 active; also: % of control where 0% means no effect; nearly all actives have a fitted effect of over 60% in size
#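 Huh7 cells stably carrying NPC1 promoter–luciferase, plated in Opti-MEM with 10% FBS for 2 h, were exposed to compound in DMSO for 24 h at 37 °C; luciferase reagent was added for 10 min and luminescence read.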
# p53 reactivation – mutant p53 re-activation in reporter cells. 0.063% of 320,000 active. Potency, µM (titrated, usually from 92.2 µM), without a hit: at the top dose activity change, positive = activation, usual class: activators. H1299 p53-A138V BP100-luciferase reporter, luminescence, 24 h; also: % of control where 0% means no effect; nearly all actives have a fitted effect of over 45% in size
#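 p53-null H1299 cells stably carrying temperature-sensitive p53-A138V and a BP100-luciferase reporter were pinned with compounds (4-point, 1:5 series) and held 24 hrs at 37 deg C. Luminescence was read 10 min after detection reagent.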
# FLuc modulator – firefly luciferase modulation, counter-screen for miR-21 project. P08659. purified FLuc, Km substrates, luminescence inhibition. Potency, µM (top dose mostly 57.5 µM), for inactives: at the top dose activity change, negative = inhibition, actives largely listed as inhibitors. 6.9% of 360,000 active. AID 588342;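 also: plate controls were vehicle for no effect and reference inhibitor for full effect; nearly all actives have a fitted effect of over 55% in size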
# Target sequence (P08659 whole entry, looked up): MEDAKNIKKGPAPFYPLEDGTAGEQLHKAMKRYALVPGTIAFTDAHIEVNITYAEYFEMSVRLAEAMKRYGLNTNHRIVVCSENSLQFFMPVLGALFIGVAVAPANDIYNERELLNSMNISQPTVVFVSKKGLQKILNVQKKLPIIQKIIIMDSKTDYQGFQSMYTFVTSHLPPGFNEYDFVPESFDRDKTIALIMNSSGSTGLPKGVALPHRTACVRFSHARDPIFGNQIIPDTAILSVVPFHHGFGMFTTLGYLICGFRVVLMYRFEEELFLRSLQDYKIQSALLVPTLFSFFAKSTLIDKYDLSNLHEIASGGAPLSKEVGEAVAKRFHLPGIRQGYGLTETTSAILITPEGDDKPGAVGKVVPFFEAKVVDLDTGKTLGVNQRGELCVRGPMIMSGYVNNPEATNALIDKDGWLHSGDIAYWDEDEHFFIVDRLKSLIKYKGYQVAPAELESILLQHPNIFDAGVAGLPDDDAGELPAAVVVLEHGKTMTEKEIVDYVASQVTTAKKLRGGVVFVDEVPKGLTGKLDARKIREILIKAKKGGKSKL
#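 Purified P. pyralis luciferase (10nM final) with 10uM D-luciferin and 10uM ATP (Km levels) in 50mM Tris acetate pH 7.5, 10mM Mg acetate, 0.01% Tween-20, 0.05% BSA; qHTS 6-point titration, ~60 µM downward; luminescence read.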
# SMN2 splice enh – SMN2 splice variant enhancement; HEK293 SMN2-luciferase splicing reporter, luminescence, 30-36 h; Potency, µM (top dose mostly 46.1 µM), for inactives: top-dose activity change, positive = activation, actives largely listed as activators; 2.8% of 210,000 active; AID 1458; also: % of control where 0% means no effect; nearly all actives have a fitted effect of over 55% in size
#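 qHTS luciferase splicing reporter: luminescence rises when SMN2 exon 7 is included in transfected HEK293 cells. Compound exposure lasted 30-36 h at 37C, with 4.5 mM final sodium butyrate as control, followed by a ONE-Glo read.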
# ELG1 genotoxic – genotoxicity induction in ELG1-luciferase HEK293T cells | HEK293T ELG1-luciferase reporter, luminescence, 16 h | Potency, µM (titrated, usually from 46 µM), for inactives: top-dose activity change, positive = activation, usual class: activators | 1.3% of 330,000 active; also: % of control where 0% means no effect; nearly all actives have a fitted effect of over 60% in size
#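 16 hr compound incubation (37 °C, 5% CO2) of HEK293T cells carrying luciferase-tagged ELG1; luciferase then measured by ONE-Glo luminescence after 30 min at RT.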
# The depositor's hits bear a star; u = inconclusive; x = no result shown; [ ] = another dose, or the depositor's remark. Calls follow the shape of the dose curve; as a rule, active = well fitted curve in the direction sought with a large enough effect; inconclusive = small, poorly fitted or top-dose-only effect, or another doubt; inactive = no such curve, though single readings can be large; an effect the other way counts as inactive or inconclusive. Potency is read from the fitted curve at half-maximal effect.
SMILES,Rab9 prom act,NPC1 promoter act,p53 reactivation,FLuc modulator,SMN2 splice enh,ELG1 genotoxic
Cc1ccc(Cn2c(=O)n(CCCCC(=O)NCc3ccccc3Cl)c(=O)c3ccccc32)cc1,x,x,x,2.1%,13.4%,x
Cc1cccc(NC(=O)Nc2cccc(C)n2)n1,u,20.3%,8.3%,16.9µM*,7.9%,2.9%
O=c1[nH]c2ccc(Cl)cc2c(O)c1-c1ccccc1,-3.4%,1.4%,18.1%,9.53µM*,7.9%,1.3%
CSc1ccccc1NC(=O)c1cc(CC(C)C)on1,u,u,u,u,u,20.6µM*
O=C1OC(c2cccs2)=N/C1=C/c1ccc(-c2cccc(C(=O)O)c2)o1,-3.0%,2.6%,10.6%,23.9µM*,5.8%,u
COc1ccc(CSc2nc(O)cc(=O)n2CC(C)C)cc1F,-1.3%,1.2%,-13.0%,0.2%,x,1.4%
CSc1nnc2c(n1)OC(c1cccc(O)c1Cl)Nc1ccccc1-2 (stereo not given),x,x,x,-14.1%,5.5%,x
CC(=O)Nc1ccc2c(c1)OCCOCCOc1cc(NC(C)=O)ccc1OCCO2,7.6%,0.5%,-1.0%,5.4%,x,-5.6%
CCn1nc(C(=O)N[C@@H](CCSC)c2nc3ccccc3[nH]2)c2ccccc2c1=O,0.0%,2.0%,2.2%,10.7µM*,17.8%,15.5%
Cc1ccn2cc(CSc3ccccc3N)nc2c1,0.631µM*,2.24µM*,5.3%,10.7µM*,u,u
CCc1ccc(N(CC)C(=O)c2cn(C)c(=O)c3ccccc23)cc1,0.9%,-1.3%,-6.1%,-0.5%,x,11.3%
O=C(CCN1C(=O)C2CCCCC2C1=O)Nc1nc2ccc(F)cc2s1 (stereo not given),0.398µM*,0.631µM*,u,0.849µM*,x,u
O=C1C=CC(=O)c2c1ccc1c2ccc2ccccc21,x,x,x,x,-13.0%[20.6 µM],x
C=C(C)CN(CC)C(=O)CCc1nnc(CCCc2ccccc2)o1,3.16µM*,3.55µM*,16.0%,12µM*,x,u
Cc1ccc(CN(Cc2ccco2)C(=O)c2ccc(Cl)cc2)o1,x,x,x,-17.1%,-0.7%,x
O=C(/C=C/c1ccco1)Nc1ccccc1C(=O)Nc1cccc(C(=O)O)c1,1.3%,1.9%,1.9%,3.01µM*,x,3.9%
CC(=O)c1c(C)[nH]c(C(=O)Nc2nc(-c3ccccc3)c(C)s2)c1C,u,u,u,3.01µM*,x,8.9%
c1ccncc1,x,x,x,x,-3.2%,x
Nc1ccc(-c2nnn(Cc3ccccc3F)n2)cc1,u,u,x,15.1µM*,x,u
O=C(N=Nc1c(O)[nH]c2ccccc12)c1ccco1,2µM*,3.55µM*,6.2%,5.36µM*,x,u
COc1ccc(CNc2nc3ccccc3s2)cc1OC,u,u,10.7%,23.9µM*,x,u
O=C(O)c1cc(N/N=C/c2cccs2)ccc1Cl,u,u,-9.6%,9.53µM*,11.2µM*,u
CCn1ccc(C(=O)Nc2ncc(C)s2)n1,0.794µM*,0.794µM*,16.3%,u,x,0.4%
COc1ccc(-c2cc(C(=O)OCC(=O)c3c(N)n(C)c(=O)n(C)c3=O)c3ccccc3n2)cc1,13.6%,-0.9%,1.3%,7.57µM*,-5.2%,2.4%
O=C1CCN(CCc2ccccc2)CCN1[C@H](CSc1ccc(Br)cc1)c1ccccc1,-0.7%,14.1%,23.8%,u,x,-2.9%
SMILES,Rab9 prom act,NPC1 promoter act,p53 reactivation,FLuc modulator,SMN2 splice enh,ELG1 genotoxic
COC(=O)c1ccc(NC(=O)C(=O)c2cn(CC(=O)N3CCOCC3)c3ccccc23)cc1,-2.9%,-0.8%,1.6%,-11.7%,x,10.6%
CC(C)N(C(=S)Nc1cc(S(=O)(=O)N2CCOCC2)ccc1Cl)c1ccccc1,0.1%,-1.5%,19.3%,-2.0%,3.6%,-1.1%
Cc1ccccc1Nc1nnc(SCC(=O)NCc2ccco2)s1,3.5%,1.4%,23.0%,3.4%,5.9%,-0.2%
CCN(c1ccccc1)S(=O)(=O)c1cccc(C(=O)NCc2ccccn2)c1,-1.6%,-0.2%,1.6%,3.9%,x,-0.5%
c1ccc(-n2cnnc2SCc2cn3ccsc3n2)cc1,-7.0%,-7.7%,-9.5%,2.7%,-4.9%,1.0%
O=C(CN1CCCCC1)Nc1nc(-c2ccc(Cl)cc2)cs1,1.2%,1.3%,2.8%,16.9µM*,x,6.8%
Cc1ccc(-c2nnc(NC(=O)C3=COCCO3)o2)c(C)c1,11.2%,18.7%,10.7%,15.1µM*,x,7.9%
Cn1ccc(NC(=O)Nc2ccc(Cl)cc2Cl)n1,u,u,11.0%,15.1µM*,14.1µM*,u
COc1cc(/C=N/O)ccc1OCc1ccc(Cl)cc1,0.398µM*,0.631µM*,8.7%,1.35µM*,6.31µM*,2.06µM*
Fc1ccc(-n2ncc3c(Nc4ccc(Oc5ccc(Cl)cc5)cc4)ncnc32)cc1,x,x,x,0.6%,x,x
CC(C)C(=O)Nc1cccc(C(=O)Nc2nnc(C(F)(F)F)s2)c1,x,x,x,16.9µM*,13.7%,x
COc1ccc(CC(=O)O/N=C(\N)c2ccncc2)cc1,-3.7%,1.2%,18.2%,-16.7%,x,-2.0%
CCOc1ccc(NC(=O)c2ccc3c(SCC(=O)O)c4c(nc3c2)CCCC4)cc1,-2.8%,0.5%,-0.1%,16.9µM*,4.8%,0.6%
CC(=O)N1CCCc2cc(S(=O)(=O)NCc3ccc(N(C)C)cc3)ccc21,x,x,x,3.3%,x,x
c1ccc(COc2cccc(CNCc3ccccn3)c2)cc1,10.8%,0.8%,7.6%,u,-14.9%,1.3%
CCN(CC)Cc1c(C(=O)N/N=C/c2c(Cl)cccc2Cl)nnn1-c1nonc1N,-1.4%,0.2%,-3.2%,-0.7%,x,-4.7%
CCN1CCN(Cc2nc3cc(NC(=O)c4cccc([N+](=O)[O-])c4)ccc3n2CC)CC1,x,x,x,-6.0%,x,x
Cc1ccc(NC(=O)c2ccc(S(=O)(=O)N3CCCCCC3)cc2)nc1,8.2%,3.0%,12.1%,u,x,-3.1%
COc1ccc(-c2cc(C(=O)Nc3cccc(Cl)c3)no2)cc1,1.12µM*,1µM*,u,0.757µM*,x,1.83µM*
C=CCNC(=O)c1c(Cl)cnn1-c1ccc(C)cc1,3.16µM*,2µM*,9.7%,16.9µM*,x,u
COc1ccc(S(=O)(=O)N2CCOC2CNC(=O)C(=O)NCCN2CCOCC2)cc1 (stereo not given),3.7%,-0.8%,-8.3%,2.9%,x,0.6%
COc1ccc(-c2nc3c(c4c2C[C@H](c2ccccc2)OC4)CN(C(=O)NCCc2c[nH]c4ccccc24)CC3)c(C)c1,x,x,x,x,-1.4%[9.22 µM],x
O=C(O)c1ccc(N=Nc2c(O)[nH]c3cc(Cl)ccc23)cc1,0.1µM*,0.316µM*,5.1%,0.849µM*,x,9.2µM*
